Test results from ChEMBL document CHEMBL1961873, “Compounds: GSK PKIS; Assays: Nanosyn kinase panel” (2012).

Experiments:
[1] = biological target: Sphingosine kinase 1 (Homo sapiens) (UniProt Q9NYA1); conditions: at 1 µM;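 further: mean SPHK1 inhibition value reported from the GSK PKIS kinase panel screen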
[2] = biological target: T1, Sphingosine kinase 2 (Homo sapiens) (UniProt Q9NRA0); conditions: at 0.1 µM
T1 sequence (whole entry): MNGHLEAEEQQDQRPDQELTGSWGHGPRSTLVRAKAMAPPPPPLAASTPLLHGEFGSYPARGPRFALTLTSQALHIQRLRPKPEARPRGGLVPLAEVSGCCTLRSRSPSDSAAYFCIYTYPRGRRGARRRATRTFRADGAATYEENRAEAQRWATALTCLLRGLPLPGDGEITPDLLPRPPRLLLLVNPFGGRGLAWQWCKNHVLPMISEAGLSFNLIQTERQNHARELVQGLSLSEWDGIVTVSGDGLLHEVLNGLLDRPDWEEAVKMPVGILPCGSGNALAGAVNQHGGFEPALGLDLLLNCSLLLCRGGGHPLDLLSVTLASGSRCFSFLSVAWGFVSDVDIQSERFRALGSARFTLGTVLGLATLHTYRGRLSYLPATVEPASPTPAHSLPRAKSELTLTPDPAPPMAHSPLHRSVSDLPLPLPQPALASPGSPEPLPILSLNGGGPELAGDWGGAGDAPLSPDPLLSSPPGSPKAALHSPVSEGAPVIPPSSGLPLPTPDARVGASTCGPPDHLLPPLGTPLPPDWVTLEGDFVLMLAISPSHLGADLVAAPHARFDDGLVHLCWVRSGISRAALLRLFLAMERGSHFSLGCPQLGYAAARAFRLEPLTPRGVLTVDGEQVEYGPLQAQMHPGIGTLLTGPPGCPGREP

[3] = biological target: T1, Sphingosine kinase 2 (Homo sapiens); conditions: at 1 µM
[4] = biological target: Casein kinase II subunit alpha (Homo sapiens) (UniProt P68400); conditions: at 0.1 µM
Sequence of Casein kinase II subunit alpha (Homo sapiens) (P68400 whole entry, looked up): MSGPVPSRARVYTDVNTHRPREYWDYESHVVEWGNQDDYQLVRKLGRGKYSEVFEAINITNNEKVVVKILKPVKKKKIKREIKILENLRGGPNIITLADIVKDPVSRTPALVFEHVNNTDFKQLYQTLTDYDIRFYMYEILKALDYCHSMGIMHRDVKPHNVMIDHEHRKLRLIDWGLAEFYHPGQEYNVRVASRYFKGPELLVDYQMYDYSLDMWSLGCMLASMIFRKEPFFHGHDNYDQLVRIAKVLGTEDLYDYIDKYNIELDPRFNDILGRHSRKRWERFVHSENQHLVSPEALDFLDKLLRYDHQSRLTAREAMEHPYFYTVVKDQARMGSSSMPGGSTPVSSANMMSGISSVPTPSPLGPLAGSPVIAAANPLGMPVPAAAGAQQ

[5] = biological target: Casein kinase II subunit alpha (Homo sapiens) (UniProt P68400); conditions: at 1 µM
[6] = biological target: T2, Inhibitor of nuclear factor kappa-B kinase subunit alpha (Homo sapiens) (UniProt O15111); conditions: at 0.1 µM
T2 sequence (whole entry): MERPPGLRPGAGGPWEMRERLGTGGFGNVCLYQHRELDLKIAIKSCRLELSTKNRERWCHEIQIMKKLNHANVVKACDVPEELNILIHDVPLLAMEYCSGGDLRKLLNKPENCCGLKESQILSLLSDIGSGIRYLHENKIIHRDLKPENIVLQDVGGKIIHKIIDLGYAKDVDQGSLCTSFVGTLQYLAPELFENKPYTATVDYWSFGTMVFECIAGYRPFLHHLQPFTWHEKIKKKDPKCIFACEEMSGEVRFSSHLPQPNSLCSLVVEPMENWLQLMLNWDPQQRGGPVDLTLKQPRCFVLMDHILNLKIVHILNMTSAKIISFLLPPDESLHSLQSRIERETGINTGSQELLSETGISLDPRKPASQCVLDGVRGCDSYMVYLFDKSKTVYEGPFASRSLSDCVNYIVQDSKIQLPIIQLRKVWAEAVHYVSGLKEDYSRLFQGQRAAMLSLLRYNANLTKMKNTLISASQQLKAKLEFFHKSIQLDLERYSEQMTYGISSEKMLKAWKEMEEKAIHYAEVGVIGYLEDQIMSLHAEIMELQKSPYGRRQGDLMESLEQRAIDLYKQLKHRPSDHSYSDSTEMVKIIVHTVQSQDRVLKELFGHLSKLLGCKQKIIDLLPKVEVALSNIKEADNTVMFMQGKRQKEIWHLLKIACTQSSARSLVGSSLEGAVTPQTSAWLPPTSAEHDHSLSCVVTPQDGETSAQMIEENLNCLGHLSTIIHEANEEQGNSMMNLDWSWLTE

[7] = biological target: T2, Inhibitor of nuclear factor kappa-B kinase subunit alpha (Homo sapiens); conditions: at 1 µM
[8] = biological target: T3, Inhibitor of nuclear factor kappa-B kinase subunit beta (Homo sapiens) (UniProt O14920); conditions: at 0.1 µM
T3 sequence (whole entry): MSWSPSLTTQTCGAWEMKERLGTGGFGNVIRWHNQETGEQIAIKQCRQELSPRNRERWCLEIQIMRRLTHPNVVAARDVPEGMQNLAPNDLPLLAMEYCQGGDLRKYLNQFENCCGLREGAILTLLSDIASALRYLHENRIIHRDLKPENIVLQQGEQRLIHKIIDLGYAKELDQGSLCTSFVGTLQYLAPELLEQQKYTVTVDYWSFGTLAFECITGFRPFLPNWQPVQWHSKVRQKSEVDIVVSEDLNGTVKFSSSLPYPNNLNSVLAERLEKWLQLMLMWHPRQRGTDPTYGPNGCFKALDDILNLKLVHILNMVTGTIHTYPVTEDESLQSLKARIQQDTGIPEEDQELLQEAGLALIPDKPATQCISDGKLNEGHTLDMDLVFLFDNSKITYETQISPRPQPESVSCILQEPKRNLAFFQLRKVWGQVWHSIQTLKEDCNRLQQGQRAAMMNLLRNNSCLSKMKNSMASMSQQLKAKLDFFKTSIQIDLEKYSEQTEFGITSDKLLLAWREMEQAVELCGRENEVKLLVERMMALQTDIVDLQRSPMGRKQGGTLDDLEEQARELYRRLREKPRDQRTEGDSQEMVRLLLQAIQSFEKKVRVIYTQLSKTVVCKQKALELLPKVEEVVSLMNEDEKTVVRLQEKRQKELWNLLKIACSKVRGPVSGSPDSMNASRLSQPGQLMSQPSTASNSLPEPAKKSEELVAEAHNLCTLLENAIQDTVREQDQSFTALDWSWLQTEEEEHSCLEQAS

[9] = biological target: T3, Inhibitor of nuclear factor kappa-B kinase subunit beta (Homo sapiens); conditions: at 1 µM
[10] = biological target: T4, Inhibitor of nuclear factor kappa-B kinase subunit epsilon (Homo sapiens) (UniProt Q14164); conditions: at 0.1 µM
T4 sequence (whole entry): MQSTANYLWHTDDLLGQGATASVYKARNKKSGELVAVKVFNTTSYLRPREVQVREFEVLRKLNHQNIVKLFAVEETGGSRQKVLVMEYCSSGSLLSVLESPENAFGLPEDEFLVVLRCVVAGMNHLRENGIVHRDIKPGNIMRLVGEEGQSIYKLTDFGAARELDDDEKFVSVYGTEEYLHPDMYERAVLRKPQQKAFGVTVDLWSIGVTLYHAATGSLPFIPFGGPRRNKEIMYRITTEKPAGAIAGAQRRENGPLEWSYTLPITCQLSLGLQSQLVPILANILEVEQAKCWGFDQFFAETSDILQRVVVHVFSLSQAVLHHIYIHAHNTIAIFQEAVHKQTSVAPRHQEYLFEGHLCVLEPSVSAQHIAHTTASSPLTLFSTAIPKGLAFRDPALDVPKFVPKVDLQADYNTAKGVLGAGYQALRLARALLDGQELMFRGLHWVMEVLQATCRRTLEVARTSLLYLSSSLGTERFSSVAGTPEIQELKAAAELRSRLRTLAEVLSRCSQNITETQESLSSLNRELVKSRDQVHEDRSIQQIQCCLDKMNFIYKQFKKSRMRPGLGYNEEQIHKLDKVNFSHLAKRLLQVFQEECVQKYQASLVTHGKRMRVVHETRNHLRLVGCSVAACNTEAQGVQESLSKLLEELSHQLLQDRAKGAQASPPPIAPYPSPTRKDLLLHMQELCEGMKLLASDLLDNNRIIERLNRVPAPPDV

[11] = biological target: T4, Inhibitor of nuclear factor kappa-B kinase subunit epsilon (Homo sapiens); conditions: at 1 µM
[12] = biological target: T5, Serine/threonine-protein kinase Nek1 (Homo sapiens) (UniProt Q96PY6); conditions: at 0.1 µM
T5 sequence (whole entry): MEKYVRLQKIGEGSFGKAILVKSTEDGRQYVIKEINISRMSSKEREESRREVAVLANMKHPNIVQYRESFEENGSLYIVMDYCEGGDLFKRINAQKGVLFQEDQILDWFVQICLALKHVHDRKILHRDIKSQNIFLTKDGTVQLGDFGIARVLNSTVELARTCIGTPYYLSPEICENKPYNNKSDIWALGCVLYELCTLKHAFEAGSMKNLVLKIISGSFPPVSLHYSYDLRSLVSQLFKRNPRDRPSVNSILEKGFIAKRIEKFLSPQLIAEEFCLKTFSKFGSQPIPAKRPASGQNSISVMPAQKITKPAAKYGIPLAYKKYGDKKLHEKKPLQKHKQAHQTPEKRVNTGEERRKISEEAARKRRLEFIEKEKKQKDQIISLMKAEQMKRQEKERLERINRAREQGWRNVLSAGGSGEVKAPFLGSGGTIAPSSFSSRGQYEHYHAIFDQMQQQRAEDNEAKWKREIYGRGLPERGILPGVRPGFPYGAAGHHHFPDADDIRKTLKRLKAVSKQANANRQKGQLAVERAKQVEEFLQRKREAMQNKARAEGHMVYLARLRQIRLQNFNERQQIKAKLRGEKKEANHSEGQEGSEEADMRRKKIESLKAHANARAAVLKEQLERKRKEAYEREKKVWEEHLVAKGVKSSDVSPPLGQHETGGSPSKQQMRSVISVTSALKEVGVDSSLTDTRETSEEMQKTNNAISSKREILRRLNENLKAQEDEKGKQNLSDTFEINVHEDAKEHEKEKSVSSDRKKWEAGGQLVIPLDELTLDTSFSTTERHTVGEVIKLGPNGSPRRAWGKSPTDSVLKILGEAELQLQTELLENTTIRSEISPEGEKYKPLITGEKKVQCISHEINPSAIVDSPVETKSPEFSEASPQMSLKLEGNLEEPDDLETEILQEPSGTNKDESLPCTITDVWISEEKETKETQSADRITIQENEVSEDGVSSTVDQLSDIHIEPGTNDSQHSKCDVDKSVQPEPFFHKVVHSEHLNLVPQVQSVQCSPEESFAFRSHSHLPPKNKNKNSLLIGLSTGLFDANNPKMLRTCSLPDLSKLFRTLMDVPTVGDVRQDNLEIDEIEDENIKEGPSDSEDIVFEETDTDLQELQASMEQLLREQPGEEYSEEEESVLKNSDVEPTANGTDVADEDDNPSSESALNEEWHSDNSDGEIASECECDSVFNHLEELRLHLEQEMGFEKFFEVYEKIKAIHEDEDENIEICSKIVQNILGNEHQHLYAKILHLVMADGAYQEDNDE

[13] = biological target: T5, Serine/threonine-protein kinase Nek1 (Homo sapiens); conditions: at 1 µM
[14] = biological target: T6, Serine/threonine-protein kinase Nek2 (Homo sapiens) (UniProt P51955); conditions: at 0.1 µM
T6 sequence (whole entry): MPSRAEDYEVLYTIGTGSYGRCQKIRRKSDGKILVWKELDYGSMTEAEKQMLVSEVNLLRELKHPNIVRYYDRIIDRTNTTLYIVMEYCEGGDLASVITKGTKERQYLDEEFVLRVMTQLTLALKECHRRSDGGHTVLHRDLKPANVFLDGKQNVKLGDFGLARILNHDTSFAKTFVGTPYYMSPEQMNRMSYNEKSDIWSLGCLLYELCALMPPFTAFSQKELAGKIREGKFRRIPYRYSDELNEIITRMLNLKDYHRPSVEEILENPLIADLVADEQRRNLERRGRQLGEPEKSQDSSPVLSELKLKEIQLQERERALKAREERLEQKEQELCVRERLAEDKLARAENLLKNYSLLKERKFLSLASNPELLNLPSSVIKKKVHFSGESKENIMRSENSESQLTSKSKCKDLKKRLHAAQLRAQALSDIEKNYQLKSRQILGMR

[15] = biological target: T6, Serine/threonine-protein kinase Nek2 (Homo sapiens); conditions: at 1 µM
[16] = biological target: Serine/threonine-protein kinase Nek6 (Homo sapiens) (UniProt Q9HC98); conditions: at 0.1 µM
Sequence of Serine/threonine-protein kinase Nek6 (Homo sapiens) (Q9HC98 whole entry): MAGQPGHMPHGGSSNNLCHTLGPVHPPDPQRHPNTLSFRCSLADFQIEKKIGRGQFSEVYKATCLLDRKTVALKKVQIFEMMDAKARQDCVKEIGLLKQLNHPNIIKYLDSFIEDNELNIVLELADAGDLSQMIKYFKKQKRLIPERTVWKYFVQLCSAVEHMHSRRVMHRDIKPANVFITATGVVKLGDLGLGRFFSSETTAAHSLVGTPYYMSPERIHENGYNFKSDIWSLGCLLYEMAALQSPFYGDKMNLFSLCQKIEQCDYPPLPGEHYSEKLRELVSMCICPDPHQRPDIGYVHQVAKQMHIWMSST

[17] = biological target: Serine/threonine-protein kinase Nek6 (Homo sapiens) (UniProt Q9HC98); conditions: at 1 µM
[18] = biological target: Serine/threonine-protein kinase Nek7 (Homo sapiens) (UniProt Q8TDX7); conditions: at 0.1 µM
Sequence of Serine/threonine-protein kinase Nek7 (Homo sapiens) (Q8TDX7 whole entry, looked up): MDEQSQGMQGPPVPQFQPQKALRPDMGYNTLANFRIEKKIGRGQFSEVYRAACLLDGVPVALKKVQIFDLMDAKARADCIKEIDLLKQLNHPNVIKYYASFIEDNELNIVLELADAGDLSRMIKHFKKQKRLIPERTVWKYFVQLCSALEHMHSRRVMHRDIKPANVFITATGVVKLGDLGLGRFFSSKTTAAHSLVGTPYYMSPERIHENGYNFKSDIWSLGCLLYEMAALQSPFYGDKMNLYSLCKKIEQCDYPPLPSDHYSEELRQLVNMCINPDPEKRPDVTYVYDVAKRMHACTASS

[19] = biological target: Serine/threonine-protein kinase Nek7 (Homo sapiens) (UniProt Q8TDX7); conditions: at 1 µM
[20] = biological target: T7, Serine/threonine-protein kinase Nek9 (Homo sapiens) (UniProt Q8TD19); conditions: at 0.1 µM;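 further: reported value is the mean percent inhibition of NEK9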
T7 sequence (whole entry): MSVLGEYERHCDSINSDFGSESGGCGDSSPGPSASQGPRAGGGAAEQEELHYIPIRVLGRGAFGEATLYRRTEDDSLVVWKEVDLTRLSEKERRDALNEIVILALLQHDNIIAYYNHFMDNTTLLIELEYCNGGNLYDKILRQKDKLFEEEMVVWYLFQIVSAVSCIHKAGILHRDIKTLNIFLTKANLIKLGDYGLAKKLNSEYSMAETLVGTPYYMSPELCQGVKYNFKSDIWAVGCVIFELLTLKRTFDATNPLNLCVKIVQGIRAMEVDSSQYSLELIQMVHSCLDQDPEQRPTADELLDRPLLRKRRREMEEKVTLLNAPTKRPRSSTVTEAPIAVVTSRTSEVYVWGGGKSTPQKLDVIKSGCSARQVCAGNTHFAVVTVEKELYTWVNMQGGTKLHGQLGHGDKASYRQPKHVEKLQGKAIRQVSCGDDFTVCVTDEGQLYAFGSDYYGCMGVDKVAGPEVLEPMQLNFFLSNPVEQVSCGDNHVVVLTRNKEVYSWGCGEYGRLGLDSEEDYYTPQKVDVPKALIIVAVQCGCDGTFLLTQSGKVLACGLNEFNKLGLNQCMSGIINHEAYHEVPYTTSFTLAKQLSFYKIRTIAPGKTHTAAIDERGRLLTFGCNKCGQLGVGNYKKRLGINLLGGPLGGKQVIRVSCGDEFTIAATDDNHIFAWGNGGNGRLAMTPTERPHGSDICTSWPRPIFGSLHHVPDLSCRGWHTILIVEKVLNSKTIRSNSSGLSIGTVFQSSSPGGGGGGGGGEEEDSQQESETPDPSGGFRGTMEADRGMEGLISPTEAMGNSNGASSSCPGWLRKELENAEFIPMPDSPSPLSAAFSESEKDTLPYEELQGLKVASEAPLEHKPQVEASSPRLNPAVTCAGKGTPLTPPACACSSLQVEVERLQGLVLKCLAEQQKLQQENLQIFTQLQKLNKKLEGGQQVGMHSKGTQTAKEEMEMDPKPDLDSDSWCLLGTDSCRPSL

Sequence of Sphingosine kinase 1 (Homo sapiens) (Q9NYA1 whole entry): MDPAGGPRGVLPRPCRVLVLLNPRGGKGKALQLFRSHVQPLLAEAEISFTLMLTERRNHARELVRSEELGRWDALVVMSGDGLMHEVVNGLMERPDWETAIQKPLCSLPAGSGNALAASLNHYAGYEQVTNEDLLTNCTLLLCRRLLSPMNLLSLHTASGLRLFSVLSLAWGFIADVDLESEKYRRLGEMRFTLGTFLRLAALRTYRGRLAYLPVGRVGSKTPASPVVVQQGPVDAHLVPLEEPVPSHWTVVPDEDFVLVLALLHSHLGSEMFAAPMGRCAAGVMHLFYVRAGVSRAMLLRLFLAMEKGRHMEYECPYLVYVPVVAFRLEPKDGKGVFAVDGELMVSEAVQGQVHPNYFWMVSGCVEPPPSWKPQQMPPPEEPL

COc1cc(C=NNc2ncnc3c2cnn3-c2ccccc2)ccc1O
inhibition [1]: -3.84% | inhibition [2]: -0.52% | inhibition [3]: -2.55% | inhibition [4]: 9.38% | inhibition [5]: 41.6% | inhibition [6]: 10.6% | inhibition [7]: -1.27% | inhibition [8]: 3.33% | inhibition [9]: -0.52% | inhibition [10]: 3.38% | inhibition [11]: 8.67% | inhibition [12]: 3.59% | inhibition [13]: 15.8% | inhibition [14]: 2.6% | inhibition [15]: 3.58% | inhibition [16]: 1.23% | inhibition [17]: -0.37% | inhibition [18]: 3.01% | inhibition [19]: 5.26% | inhibition [20]: 3.36%
